PrP UTR inh – inhibition of PrP 5' UTR reporter expression | 0.35% of 340,000 active | inhibition, % (test concentration not listed) | cell-based PrP 5' UTR mRNA reporter, plate reader | AID 488862; in the data active means inhibition above about 52%
PriA SSB inh – blocks PriA binding to SSB C-terminal tail | 0.6% of 430,000 active | AlphaScreen SSBct-PriA binding, biotinylated peptide | AID 1272365 | inhibition, % at 33 µM; in the data active means inhibition mostly above about 37%, no sharp cut-off; inactive means mostly below about 20%
3CLpro inhibitor – SARS-CoV 3CLpro protease inhibition; P0C6X7; recombinant SARS-CoV 3CLpro, quenched FRET peptide cleavage; inhibition, % at 6 µM; 0.14% of 290,000 active; AID 1706; in the data active means inhibition above about 12%
BH1578 lux ind – inducers of Vibrio cholerae quorum light production without autoinducers | activation, % at 18.7 µM | 0.16% of 350,000 active | V. cholerae BH1578 lux reporter, luminescence, 6 h; in the data active means activation mostly above about 9.7%, no sharp cut-off; inconclusive means no clear call, values can overlap the other calls; inactive means mostly below about 3.7%
PfHsp40 yeast – restores yeast growth despite PfHsp40 toxicity; S. cerevisiae expressing PfHsp40, growth rescue, ATP luminescence; growth rescue, % at 12.5 µM; 0.68% of 340,000 active; AID 504582; in the data active means growth rescue above about 28%, passing the limit was not always enough; inconclusive means no clear call, values can overlap the other calls;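 further: yeast W303a lacking pdr1 and pdr3 grown in galactose medium; growth measured after three days at 30 °C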
PrPC surface inh – cell surface PrPC inhibition, primary TR-FRET screen. P04156. AID 720596. 0.43% of 370,000 active. inhibition, % at 13.8 µM. TR-FRET read-out; in the data active means inhibition above about 24%
Numbers stand for hits; i = inactive; ? = inconclusive; nt = no result given. Shown are actives, neighbours in structure and some others; about 1.6% of the full set was active somewhere.

SMILES	PrP UTR inh	PriA SSB inh	3CLpro inhibitor	BH1578 lux ind	PfHsp40 yeast	PrPC surface inh
Cc1ccc(Sc2ccc(NC(=O)CCl)cc2)cc1C	i	i	i	i	457	i
NNc1nc(-c2ccccc2)cc(-c2ccccc2O)n1	i	39.9	i	i	i	nt
CCn1c(C2CCN(C(=O)Cn3cnc(C)c(C)c3=O)CC2)nn(CCOC)c1=O	nt	i	nt	nt	nt	nt
CCCN(CCC)S(=O)(=O)c1ccc(C(=O)NCC(=O)NNC(=S)Nc2ccc(Cl)c(Cl)c2)cc1	nt	i	nt	nt	nt	nt
O=C(CCC1CCCC1)N1CCN(S(=O)(=O)Cc2ccccc2)CC1	i	i	i	i	i	i
CN1CCN(c2cc(N3CCCC3)ccc2[N+](=O)[O-])CC1	nt	59	nt	nt	nt	nt
CCc1cc(C(=O)Nc2nc(-c3ccccn3)cs2)sc1C	i	i	nt	i	365	i
O=C(Nc1ccccc1-c1ccc(=O)[nH]n1)c1ncccn1	nt	i	nt	nt	nt	nt
C=CCc1cccc(/C=N/NC(=O)c2ccccc2Br)c1O	i	nt	i	nt	?	i
CC(=O)ON1C(=O)c2cccc3c([N+](=O)[O-])ccc(c23)C1=O	nt	i	nt	nt	nt	nt
O=C1CC(N2CCN(C/C=C/c3ccccc3)CC2)C(=O)N1CCc1ccccc1 (configuration not stated)	i	i	i	i	i	i
CCOc1ccc(C(=O)N2CCN(c3cc(-n4cncn4)ncn3)CC2)nn1	nt	i	nt	nt	nt	nt
Oc1cc(NCCc2cccnc2)cc2cccnc12	i	85.3	nt	i	i	i
N#Cc1nc(COc2cccc(Cl)c2)oc1N1CCN(c2ccccc2)CC1	i	i	i	i	i	nt
Cc1c(NC(=O)Cc2csc(NC(=O)Nc3cccc(Cl)c3)n2)c(=O)n(-c2ccccc2)n1C	nt	i	nt	nt	nt	nt
O=C(N/N=C/c1ccccc1O)c1cccc2ccccc12	i	nt	i	i	32.3	i
CCOc1ccccc1NC(=S)NC(=O)c1ccco1	i	i	i	i	75	i
COc1ccc(CCNc2oc(COc3ccccc3)nc2C#N)cc1	i	i	i	i	i	i
Cc1ccc(NC(=O)c2oc3ccccc3c2NC(=O)c2cccc(Br)c2)cc1C	nt	i	nt	nt	nt	nt
N#Cc1ccccc1NC(=O)C(=O)NCCCO	nt	i	nt	nt	nt	nt
CCN(Cc1ccccc1)S(=O)(=O)c1ccc(C(=O)Nc2nnc(-c3cccnc3)o2)cc1	nt	i	nt	nt	nt	nt
CC(=NNC(=O)C1CCCN(S(=O)(=O)c2ccccc2)C1)c1ccccn1 (configuration not stated)	nt	49	nt	nt	nt	nt
CC1CC(C)CN(S(=O)(=O)c2ccc(C(=O)Nc3ccc4ncsc4c3)cc2)C1 (configuration not stated)	nt	i	nt	nt	nt	nt
O=C(N/N=C/c1ccc[nH]1)c1ccccc1O	i	nt	i	i	76.0	i
Cn1c(=O)cc2c3c(c(Br)ccc31)C(=O)c1ccccc1-2	nt	i	nt	nt	nt	nt
SMILES	PrP UTR inh	PriA SSB inh	3CLpro inhibitor	BH1578 lux ind	PfHsp40 yeast	PrPC surface inh
O=C(Cn1ccccc1=S)c1ccc(Cl)c(Cl)c1	nt	i	nt	i	nt	i
Clc1ccccc1CSc1nccn2nc(-c3ccccc3)cc12	nt	i	nt	nt	nt	nt
CSc1ccccc1C(=O)Nc1nc(-c2ccccn2)cs1	nt	106	nt	nt	nt	nt
CCC(=O)c1ccc(OCC(O)CNCc2ccc(F)cc2)cc1 (configuration not stated)	i	i	i	i	i	i
O=C(O)c1ccccc1NC(c1ccccc1)c1ccc2cccnc2c1O (configuration not stated)	i	i	nt	i	322.0	i
Cc1cccc(Oc2nc(-c3ccccn3)nc3ccccc23)c1	i	i	i	i	195.2	i
CN1CCN(c2ccc([N+](=O)[O-])c(N3CCCCC3)c2)CC1	i	i	i	i	i	i
O=C(Nc1ccc2c(c1)CN(C(=O)c1cccs1)CC2)c1cccc2ccccc12	nt	i	nt	nt	nt	nt
O=C(NCCNC(=O)c1ccccc1Cl)c1ccc(NC(=O)C2CC2)cc1	nt	i	nt	nt	nt	nt
CC(NC(=O)OC(C)(C)C)C(=O)Oc1ccc2ccc(=O)oc2c1 (configuration not stated)	i	i	i	i	i	i
O=[N+]([O-])c1cc([N+](=O)[O-])c2cccnc2c1Oc1ccccc1O	i	i	i	i	i	i
CCSc1ccc(C(=O)Nc2nccs2)cc1	nt	64.0	nt	nt	nt	nt
COc1cccc(-c2ccc3ncnc(NCc4cccc(C)c4)c3c2)c1	i	i	nt	i	i	i
CCOC(=O)Nc1ccc2c(c1)Nc1ccccc1S2	i	53.3	i	i	i	i
Cc1[nH]c(=O)c(C#N)c(C)c1Cc1ccc(Cl)cc1Cl	i	i	i	i	i	i
CC(C)Cn1c(N)c(C(=O)COC(=O)C2Cc3ccccc3CN2S(C)(=O)=O)c(=O)n(C)c1=O (configuration not stated)	i	i	nt	i	50	i
Cc1cc(C(=O)N/N=C/c2cccc([N+](=O)[O-])c2)c2ccccc2n1	i	nt	i	i	33.7	i
Cc1c(Cl)ccc2sc(N(CC3CCCO3)C(=O)c3ccc(Cl)s3)nc12 (configuration not stated)	nt	i	nt	nt	nt	nt
CC(=NNC(=S)N1CC2CCC(CC2)C1)c1cccc(C)n1	i	i	nt	i	i	i
CC(=O)C(=NNc1ccccc1[N+](=O)[O-])N1CCCc2ccccc21	nt	56	nt	nt	nt	nt
COc1cc(/C=C2\SC(=S)N(NC(=O)c3ccccc3O)C2=O)ccc1O	i	i	i	i	i	i
O=S(=O)(c1cccc(C(F)(F)F)c1)N1CCC(c2ccsc2)CC1	nt	i	nt	nt	nt	nt
Clc1ccc(-c2csc(-c3cccnc3)n2)s1	i	i	i	i	29.4	i
COc1ccc(OC)c(C2c3cccn3CCN2C(=O)Nc2cccs2)c1 (configuration not stated)	nt	i	nt	nt	nt	nt
O=[N+]([O-])c1ccc(N2CCNCC2)c2ncccc12	nt	53.0	i	nt	nt	nt
SMILES	PrP UTR inh	PriA SSB inh	3CLpro inhibitor	BH1578 lux ind	PfHsp40 yeast	PrPC surface inh
CCOc1ccccc1C(=O)NN=Cc1cccc2cccnc12	nt	i	nt	nt	nt	nt
CSc1nnnn1CCn1nnnc1SC	i	i	i	i	i	36
Cn1cccc1C(CNC(=O)c1ccc2c(c1)OCO2)N1CCc2ccccc2C1 (configuration not stated)	nt	13.0	nt	nt	nt	nt
CCCCCCCCOc1ccc(C2CC(=O)NC2=O)cc1 (configuration not stated)	i	i	i	i	66	i
COc1ccc(Cl)cc1C(=O)CSc1nnnn1C1CCCC1	i	i	i	i	31.7	i
Cc1cc(-c2nnc(NC(=O)C3COc4ccccc4O3)o2)n(C)n1 (configuration not stated)	nt	44	nt	nt	nt	nt
Oc1c(CN2CCc3ccccc3C2)cc(Cl)c2cccnc12	i	i	i	i	282	nt
Cc1ccc(-c2nc(-c3ccccc3)no2)c(Cl)c1	65	104	i	i	i	i
Nc1cccc(Nc2ccccc2)c1	i	i	i	i	i	i
Cc1ccccc1NCc1ccc(O)c2ncccc12	i	97	i	i	?	i
COc1cccc2sc(N(CCCN(C)C)C(=O)c3ccc(S(=O)(=O)N4CCc5ccccc5C4)cc3)nc12	i	i	i	i	i	i
Clc1cccc(N/N=C(\Cc2nc3ccccc3[nH]2)c2ccccc2)c1	i	nt	i	i	425.7	i
O=C(Nc1nc(-c2ccccn2)cs1)c1ccccc1Cl	nt	100	nt	nt	nt	nt
Cc1onc(-c2ccccc2Cl)c1C(=O)NCc1cccnc1-c1cccs1	nt	i	nt	nt	nt	nt
COc1ccc(OCC(=O)N2CCC(Cc3ccccc3)CC2)cc1	i	i	i	i	i	i
NNc1nc(-c2ccccn2)cs1	nt	130.5	nt	nt	nt	nt
Cc1cc(C)cc(NC2=C(N)C(=O)c3ccccc3C2=O)c1	i	54.5	i	i	i	nt

Compound activity deposited in PubChem by several laboratories.
